Here are results for 22 compounds from PubChem BioAssay (Tox21).

Test [1] can be described thus: Human pregnane X receptor (PXR) small molecule agonists, qHTS cell viability counter screen (AID 1346977). Note: nearly all actives have a fitted effect of over 50% in size. Note: potency is the fitted concentration of half-maximal effect. The method, boiled down:
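Fluorescence read-out (CellTiter-Fluor) of viability in PXR-Luc HepG2 cells, multiplexed with the luciferase agonist read. Compounds in DMSO added after 5hr plating; 24hr total exposure at 37C, 5% CO2.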

Test [2] is described as follows: Caspase-3/7 induction in HepG2 cells by small molecules, qHTS assay (AID 1346978). Note: nearly all actives have a fitted effect of over 15% in size. The method, boiled down: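 Wild-type HepG2 cells (2,000/well) were settled 5 h at 37 C, 5% CO2, then exposed to compounds in DMSO for 17 h. Caspase-3/7 activity was read by luminescence 30 min after adding Caspase-Glo 3/7 reagent at room temperature.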
(In qHTS, concentration-response curves come from the screen itself.)

The nature of test [3]: Caspase-3/7 induction in CHO-K1 cells by small molecules, qHTS cell viability counter screen (AID 1346979). Note: nearly all actives have a fitted effect of over 35% in size. Note: potency is the fitted concentration of half-maximal effect. The method, boiled down:
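CHO-K1 wt, 1,500 cells/well; 5hr pre-incubation 37C/5% CO2; compound pin transfer (DMSO); 16hr exposure; CellTiter-Fluor added, 1hr, fluorescence read.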

Test [4] can be described thus: Caspase-3/7 induction in CHO-K1 cells by small molecules, qHTS assay (AID 1346980). Note: nearly all actives have a fitted effect of over 15% in size. The method, boiled down:
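Wild-type cells were seeded at 1,500 per well and settled 5 hr at 37 C, 5% CO2, then exposed to DMSO-dissolved compounds for 17 hr. Caspase-Glo 3/7 reagent was added, and luminescence was read after 30min at room temperature.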

Test [5] in a line: Caspase-3/7 induction in HepG2 cells by small molecules, qHTS cell viability counter screen (AID 1346981). Note: nearly all actives have a fitted effect of over 30% in size. Note: potency is the fitted concentration of half-maximal effect. The method, boiled down: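 Cell viability is measured as a cytotoxicity counter screen alongside the Caspase-Glo 3/7 readout in identical wells. Wild-type HepG2 cells are treated with test compounds for 16 hr at 37 C before CellTiter-Fluor addition and a 1-hr incubation.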

For test [6], the target named is Nuclear receptor subfamily 1 group I member 2 (Homo sapiens) (UniProt O75469). The experiment in a line: Human pregnane X receptor (PXR) small molecule agonists, qHTS assay (AID 1346982). Note: nearly all actives have a fitted effect of over 35% in size. Note: potency is the fitted concentration of half-maximal effect. The method, boiled down: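 Cells: HepG2 stably carrying PXR-Luc. Medium held 5% charcoal-stripped FBS. Compounds in DMSO added after 5 hr plating, incubated 24 hr, then luminescence quantified with ONE-Glo.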
Chain of Nuclear receptor subfamily 1 group I member 2 (Homo sapiens) (O75469 whole entry, looked up): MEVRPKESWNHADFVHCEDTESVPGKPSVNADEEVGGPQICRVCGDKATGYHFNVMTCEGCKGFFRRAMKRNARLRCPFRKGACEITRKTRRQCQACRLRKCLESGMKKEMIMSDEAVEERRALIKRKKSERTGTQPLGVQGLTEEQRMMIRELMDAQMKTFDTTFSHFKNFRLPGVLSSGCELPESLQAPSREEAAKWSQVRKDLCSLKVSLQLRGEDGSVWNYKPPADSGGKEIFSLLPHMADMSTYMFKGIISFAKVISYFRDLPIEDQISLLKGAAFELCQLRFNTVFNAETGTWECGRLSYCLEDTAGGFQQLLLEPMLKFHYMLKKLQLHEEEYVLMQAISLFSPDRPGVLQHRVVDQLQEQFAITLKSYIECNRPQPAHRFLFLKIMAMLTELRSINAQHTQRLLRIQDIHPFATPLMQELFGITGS

Test [7] addresses Nuclear receptor subfamily 1 group I member 2 (Rattus norvegicus) (UniProt Q9R1A7). The experiment in a line: Rat pregnane X receptor (rPXR) activation by small molecules, qHTS assay (AID 1346983). Note: nearly all actives have a fitted effect of over 20% in size. The following applies: rPXR luciferase reporter cells, One-Glo luminescence, 24 h; max activation: stronger effect = higher value. The method, boiled down: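 Cell-based rPXR luciferase reporter assay, 2,000 cells per well, rested 5hr at 37 C before compound addition in DMSO, then 24 hr at 37 C. One-Glo reagent was added and luminescence read after 30 min at room temperature.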

Test [8] addresses Nuclear receptor subfamily 1 group I member 2 (Homo sapiens) (UniProt O75469). The experiment in a line: CYP3A4 induction through human pregnane X receptor (PXR) by small molecules, qHTS assay (AID 1346984). Note: nearly all actives have a fitted effect of over 40% in size. The method, boiled down:
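Quantitative HTS in DPX-2 cells, i.e. HepG2 transfected with PXR response element and CYP3A4-promoter luciferase. Compounds in DMSO incubated 24hr at 37C; then P450-Glo CYP3A4 substrate, 3uM final, 3hr; One-Glo luminescence.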

The target is the same in test [9]. The experiment in a line: Human pregnane X receptor (PXR) activation by small molecules, qHTS assay (AID 1346985). Note: nearly all actives have a fitted effect of over 40% in size. The method, boiled down:
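DPX-2 cells (HepG2 co-transfected with a PXR response element and a CYP3A4-promoter luciferase construct) were seeded at 2,000 per well, rested 5 hr at 37C, then exposed to DMSO-dissolved compounds for 24 hr. Activation was read as luciferase luminescence.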

Test [10] addresses Cytochrome P450 2D6 (Homo sapiens) (UniProt P10635). The experiment in a line: Cytochrome P450 Family 2 Subfamily D Member 6 (CYP2D6) small molecule antagonists: luciferase reporter qHTS assay (AID 1671196). For activity change, negative = inhibition: series mostly up to about 120 µM. Note: nearly all actives have a fitted effect of over 50% in size. Note: potency is the fitted concentration of half-maximal effect. The method, boiled down:
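Enzyme and proluciferin substrate were first combined with test chemical for 10 min at room temperature. Adding NADPH regeneration solution started a 1 h reaction, stopped with luciferin detection reagent and read by luminescence 20 min later.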

Where “and” joins values, the source holds several entries; their conditions need not be identical. Identical values can stand only once. Records with an inconclusive call do not appear. Some structures have more than one record in an assay (separate samples or runs), and their calls can disagree. Calls of active or inactive are those of the source. Calls come from the whole dose curve; as a rule, active = well fitted curve in the direction sought with a large enough effect in the repeat runs; inconclusive = weak or mixed curves; inactive = no such curve, though single readings can be large; an effect the other way counts as inactive or inconclusive.
% is set by controls: 0 for no effect and ±100 for the full control effect.

Chain of Cytochrome P450 2D6 (Homo sapiens) (P10635 whole entry, looked up): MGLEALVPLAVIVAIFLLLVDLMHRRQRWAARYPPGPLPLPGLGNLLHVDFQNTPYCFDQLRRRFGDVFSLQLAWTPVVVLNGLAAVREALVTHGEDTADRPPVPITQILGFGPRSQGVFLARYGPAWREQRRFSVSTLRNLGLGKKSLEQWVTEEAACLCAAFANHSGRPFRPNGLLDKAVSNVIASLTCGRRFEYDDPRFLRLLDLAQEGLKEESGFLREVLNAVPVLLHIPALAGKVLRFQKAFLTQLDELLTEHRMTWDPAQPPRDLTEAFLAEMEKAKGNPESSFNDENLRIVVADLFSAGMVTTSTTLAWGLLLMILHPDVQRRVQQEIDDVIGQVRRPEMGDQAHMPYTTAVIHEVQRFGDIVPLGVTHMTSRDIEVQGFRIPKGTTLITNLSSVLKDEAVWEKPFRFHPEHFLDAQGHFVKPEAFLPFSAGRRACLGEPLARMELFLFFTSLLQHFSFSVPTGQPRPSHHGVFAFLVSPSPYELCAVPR
Chain of Nuclear receptor subfamily 1 group I member 2 (Rattus norvegicus) (Q9R1A7 whole entry, looked up): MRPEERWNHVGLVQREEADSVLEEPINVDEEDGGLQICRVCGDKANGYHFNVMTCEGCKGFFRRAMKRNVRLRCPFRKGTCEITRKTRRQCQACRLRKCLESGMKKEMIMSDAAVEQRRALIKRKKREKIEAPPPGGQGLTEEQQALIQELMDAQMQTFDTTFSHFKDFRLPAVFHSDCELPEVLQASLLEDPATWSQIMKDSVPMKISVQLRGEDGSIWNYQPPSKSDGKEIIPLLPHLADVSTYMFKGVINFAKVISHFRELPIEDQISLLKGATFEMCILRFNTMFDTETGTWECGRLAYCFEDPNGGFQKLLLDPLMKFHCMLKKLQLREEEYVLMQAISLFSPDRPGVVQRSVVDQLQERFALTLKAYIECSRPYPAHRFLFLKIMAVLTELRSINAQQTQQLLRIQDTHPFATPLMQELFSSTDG

With `Cc1cc(O)cc(C)c1Cl`, the Potency result in test [1], in test [2], in [3], in [4], in [5] and in test [6] was “inactive” throughout. Also, in test [10], the Potency entry is “inactive”. Moreover, the max activation in [7] is -1.35% (inactive). Moreover, the compound was called inactive in [8] and in test [9].

Turning to `CC1(C)O[C@@H]2C[C@H]3[C@@H]4C[C@H](F)C5=CC(=O)CC[C@]5(C)[C@H]4[C@@H](O)C[C@]3(C)[C@]2(C(=O)CO)O1`, the Potency result in test [1], in [2], in test [3], in [4], in [5] and in [10] was “inactive” each time. In addition, the Potency in test [6] was 11.9 µM (active). Also, the compound was classed as inactive in test [9].

On to `C[C@@H](O)[C@H]1C(=O)N2C(C(=O)O)=C(S[C@@H]3CN[C@H](C(=O)N(C)C)C3)[C@H](C)[C@H]12`, for which the Potency result in test [1], in test [2], in test [3], in [4], in [5] and in test [6] was “inactive” in each case. In test [7], the max activation was -2.7% (inactive). Moreover, the result in [8] and in [9] was inactive. The Potency in [10] is 17.4 µM (active) and inactive.

For `Cc1cc(=O)[nH]c(C(C)C)n1`, the Potency entry in [1], in test [2], in test [3], in [4], in test [5] and in test [6] was “inactive” each time. For the same compound, the Potency entry in test [10] was “inactive”.

`CC1CC(OC(=O)c2ccccc2O)CC(C)(C)C1` (configuration not stated): the Potency result in [1], in test [2], in [3], in test [4], in test [5] and in [6] was “inactive” in each case. For the same compound, the Potency entry in [10] was “inactive”. For the same compound, the max activation in test [7] was -1.96% (inactive). Also, the result in [8] and in test [9] was inactive.

Regarding `CC1=C(CC(=O)O)c2cc(F)ccc2/C1=C\c1ccc(S(C)=O)cc1` (configuration not stated), the Potency entry in test [1], in test [2], in test [3], in test [4] and in [5] was “inactive” each time. For the same compound, the Potency in [6] was 21.7 µM (active) and inactive; in test [10] it was 35.6 µM (active) and 34.7 µM (active). Further, the max activation in test [7] is -1.51% (inactive). The compound was called inactive in test [8] and in test [9].

With `Cc1cc(NS(=O)(=O)c2ccc(N)cc2)no1`, the Potency result in test [1], in test [2], in test [3], in test [4] and in test [5] was “inactive” in each case.

Turning to `NCCNCCNCCNCCN`, the Potency entry in test [1], in test [2], in test [3], in test [4], in [5] and in [6] was “inactive” each time. The max activation in [7] was -4.35% (inactive). Besides, the call in test [8] and in [9] was inactive. Further, the Potency in test [10] is 63 µM (active). Besides, the activity change, negative = inhibition in test [10] was -26.4% [at 10.5 µM] (inactive).

`Nc1nc2ncc(CNc3ccc(C(=O)N[C@@H](CCC(=O)O)C(=O)O)cc3)nc2c(=O)[nH]1`: the Potency result in test [1], in test [2], in test [3], in test [4], in test [5] and in test [6] was “inactive” each time. Moreover, in test [10], the Potency result is “inactive”. The max activation in test [7] is -0.844% (inactive). The result in [8] and in test [9] was inactive.

In the case of `CC1Cc2ccccc2N1NC(=O)c1ccc(Cl)c(S(N)(=O)=O)c1` (configuration not stated), the Potency result in test [1], in test [2], in [3], in [4] and in [5] was “inactive” in each case. Moreover, in test [6], the Potency is 30.6 µM (active) and 9.44 µM (active). Besides, the max activation in test [7] is -2.07% (inactive). For the same compound, the compound was classed as inactive in [8] and in test [9].

Take `CCCCCC/C=C/CCCCCCCC(=O)O`: the Potency result in test [1], in test [2], in [3], in test [4], in test [5] and in [6] was “inactive” in each case. Besides, the Potency result in [10] is “inactive”.

Take `CCCCCCCCCCC=CC1CC(=O)OC1=O` (configuration not stated): the Potency result in test [1], in [2], in test [3], in test [4], in [5] and in [6] was “inactive” in each case.

On to `CS(=O)(=O)c1ccc([C@@H](O)[C@@H](CO)NC(=O)C(Cl)Cl)cc1`, for which the Potency entry in test [1], in test [2], in test [3], in test [4], in test [5] and in [6] was “inactive” each time. Moreover, the max activation in test [7] was -0.108% (inactive). The compound was classed as inactive in test [8] and in test [9]. Also, the Potency in test [10] is 64.1 µM (active) and inactive.

As for `CC(C)NCC(O)COc1cccc2ccccc12` (configuration not stated), in test [1], the Potency was 39.8 µM (active). In addition, the Potency entry in [2], in test [3], in test [4] and in [5] was “inactive” in each case.

`c1ccc2ccccc2c1`: the Potency result in test [1], in test [2], in test [3], in test [4], in [5] and in test [6] was “inactive” in each case. Moreover, the Potency entry in test [10] was “inactive”. Further, the max activation in [7] was -0.655% (inactive). Also, the outcome in test [8] and in [9] was inactive.

Consider `CCCCC(CC)COC(=O)/C=C\C(=O)OCC(CC)CCCC` (configuration not stated), for which the Potency entry in test [1], in test [2], in test [3], in test [4], in test [5] and in test [10] was “inactive” in each case. Besides, the Potency in [6] is 48.5 µM (active) and inactive.

With `CC[Si](OC(C)=O)(OC(C)=O)OC(C)=O`, the Potency entry in test [1], in [2], in test [3], in test [4] and in test [5] was “inactive” each time. The Potency in [6] was 48.5 µM (active) and 48.6 µM (active); in test [10] it was 35.6 µM (active).

Take `CCCCCCCCCC(=O)O`: the Potency entry in [1], in test [2], in test [3], in test [4], in test [5] and in test [6] was “inactive” throughout. In addition, in [10], the Potency result is “inactive”.

Consider `CC(=O)CCc1ccccc1`, for which the Potency entry in [1], in test [2], in test [3], in test [4], in [5] and in test [6] was “inactive” in each case. For the same compound, the Potency entry in test [10] is “inactive”.

`O=S(=O)(O)c1cc(S(=O)(=O)O)c2c(N=Nc3ccccc3)c(O)ccc2c1`: the Potency in test [1] was 39.8 µM (active) and 54.5 µM (active); in test [3], 54.7 µM (active) and 34.4 µM (active); in test [5], 54.7 µM (active) and 54.5 µM (active). For the same compound, the Potency entry in test [2], in test [4], in [6] and in test [10] was “inactive” throughout.

On to `OCCOCCOCCOCCO`, for which the Potency result in test [1], in test [2], in test [3], in test [4], in [5] and in test [6] was “inactive” in each case. Besides, the Potency result in test [10] was “inactive”.

Regarding `C=C(C)C(=O)OCC(CC)(COC(=O)C(=C)C)COC(=O)C(=C)C`, the Potency entry in [1], in [2], in [3], in [4], in test [5] and in test [6] was “inactive” each time. For the same compound, the Potency in test [10] was 16.2 µM (active).
